D1 PAM: human D1 dopamine receptor positive modulation. HEK293 TREx D1 cells, calcium flux, dopamine EC20 potentiation. actives 0.036% (n = 360,000). potentiation, % at 10 µM; in the data active = potentiation above about 30%; note: 0% is about no effect
Target sequence (P21728 whole entry, looked up): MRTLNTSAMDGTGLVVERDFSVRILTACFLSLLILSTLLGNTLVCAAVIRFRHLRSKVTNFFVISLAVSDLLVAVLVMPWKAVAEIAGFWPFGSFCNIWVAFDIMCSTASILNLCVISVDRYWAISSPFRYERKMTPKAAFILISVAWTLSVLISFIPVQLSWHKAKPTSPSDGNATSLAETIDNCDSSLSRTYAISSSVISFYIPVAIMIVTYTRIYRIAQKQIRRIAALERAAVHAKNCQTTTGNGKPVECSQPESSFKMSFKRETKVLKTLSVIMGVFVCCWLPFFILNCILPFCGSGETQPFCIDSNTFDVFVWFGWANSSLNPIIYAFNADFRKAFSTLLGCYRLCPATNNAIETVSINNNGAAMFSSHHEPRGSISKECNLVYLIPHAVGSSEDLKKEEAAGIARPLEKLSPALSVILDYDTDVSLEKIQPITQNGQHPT
D3 ag: agonists of human D3 dopamine receptor | P35462 | D3R DiscoveRx beta-arrestin cells, luminescence, 90 min | max activation, % | actives 0.58% (n = 410,000); in the data active = max activation above about 30%; note: 0% is about no effect
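Agonist mode: compounds and dopamine controls were applied to plated cells for 90 min at 37 degrees C after an overnight attachment at 1500 cells/well. Luminescent read-out followed 30 - 60 minutes at room temperature with DiscoveRx detection reagent.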
D3 antag: blocks the human D3 dopamine receptor. P35462. D3R cells, DiscoveRx beta-arrestin luminescence, antagonist mode; hits give low values. max response, negative = inhibition, %. actives 2.5% (n = 360,000); in the data active = max response below about -50%; inconclusive = no clear call, values can overlap the other calls; note: % is set by controls: 0 for no effect and ±100 for the full control effect
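Cells plated overnight at 1500 cells/well, then exposed to library compounds with dopamine controls for 90 minutes at 37 degrees C. DiscoveRx reagent added for 30–60 minutes at room temperature; luminescence read, quantitative HTS format.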
D1 antagonist: blocks dopamine activation of the human D1 receptor; P21728; HEK293 TREx D1 cells, calcium flux, dopamine EC80; hits give low values; activity change, negative = inhibition, % at 10 µM; actives 3.2% (n = 360,000); AID 504652; in the data active = activity change below about -30%; note: % is set by controls: 0 for no effect and ±100 for the full control effect
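HEK293 T-REx cells expressing inducible, force-coupled D1 receptor; no-wash Ca dye, 30–90 min RT. Cmpd → 180 s read at 1 Hz → EC80 DA → 180 s read.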
D1 ag: activates the human D1 dopamine receptor; P21728; AID 504660; activation, % at 2 µM; actives 1% (n = 360,000); HEK293 T-REx D1 cells, calcium flux, agonist mode; in the data active = activation above about 30%; note: 0% is about no effect
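Inducible HEK293 T-REx D1 cells, force-coupled to calcium signalling, were plated at 4000 cells/well with tetracycline and held overnight at 30 C. After no-wash calcium dye loading, compound-evoked calcium rise over 180 s flagged agonists.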
* hit, by the source's call; ? = inconclusive; . = no result given. The list is not random: actives were taken first. Their share in the collection is about 6.1%.

SMILES | D1 PAM | D3 ag | D3 antag | D1 antagonist | D1 ag
Cc1csc2nc(CCNS(=O)(=O)c3ccccc3)cn12 | 0.9 | 0.4 | . | 18.7 | 1.4
Cc1ccc([C@@H]2CC=C(C(=O)O)[C@H](c3ccc(C(C)(C)C)cc3)N2S(=O)(=O)c2ccc(C)cc2)cc1 | . | 30.2* | 0.0 | . | .
Clc1cccc(OCCCN2CCCC2)c1Cl | -10.6 | 1.4 | -98.8* | 2.7 | 9.1
CCOc1ccc(CCNc2ncnc3onc(-c4ccc(Cl)cc4)c23)cc1 | -0.1 | 0.7 | . | -48.2* | 24.2
Cc1ccc2[nH]c(CSc3nnc(NC(=O)c4ccccc4C)s3)cc(=O)c2c1 | -2.8 | 4.0 | . | 2.0 | -0.6
CCCCn1cc(S(=O)(=O)c2ccc(OC)cc2)c(=O)c2cc(F)c(N3CCOCC3)cc21 | -2.6 | -8.7 | . | -2.5 | -1.0
Cn1c(=O)[nH]c(NCCc2ccc(O)cc2)c([N+](=O)[O-])c1=O | . | -5.3 | 1.1 | . | .
CCOc1ccc(-c2cc(C(=O)NCCc3ccc(C)cc3)c3ccccc3n2)cc1 | 2.5 | 6.6 | . | -0.1 | -0.7
CCN1CCN(S(=O)(=O)c2ccc(Cl)c(C(=O)N(CC)CC(=O)Nc3ccc(OC)cc3)c2)CC1 | -7.2 | 2.3 | -163.0* | -12.2 | 7.6
CSc1nnc(N2C(=O)C(O)=C(C(=O)c3ccco3)C2c2ccccc2)s1 (centres undefined) | 2.6 | 1.5 | 4.2 | 18.7 | 99.7*
COc1cc(NC(=O)Nc2cccc(-c3noc(C)n3)c2)cc(OC)c1OC | -1.9 | -6.6 | . | 14.2 | 0.6
CN(Cc1ccccc1)C(=O)C1CCC(CNS(=O)(=O)c2ccc3c(c2)CCCC(=O)N3)CC1 (centres undefined) | 0.0 | -0.8 | . | -22.3 | 5.9
CC(NC(=O)c1ccncc1)c1ccccc1 (centres undefined) | -5.6 | 8.1 | 4.3 | -3.1 | 0.9
CC(=O)Nc1c(C)ccc2nsnc12 | -2.2 | 7.8 | -77.1* | -18.8 | 0.4
CN1CCN(C2=Cc3ccccc3Sc3cc(F)c(F)cc32)CC1 | -4.0 | 1.9 | -61.7* | -83.5* | 56.3*
CCCCNC(=S)N1CCN(c2ccc(C(C)=O)cc2)CC1 | -8.6 | -5.2 | -4.4 | -16.8 | 14.1
CCCCCC(=O)N/N=C/c1ccccc1[N+](=O)[O-] | 3.1 | 5.9 | 1.7 | -4.5 | 0.7
Cc1ccc(NNC(=O)c2ccno2)c(C)c1 | 4.8 | 34.6* | 1.9 | -8.0 | 0.5
CCOc1cc(C(=O)Nc2ncn[nH]2)cc(OCC)c1OCC | -4.5 | 2.5 | 7.4 | -12.7 | 0.8
Cc1cccc(NCc2ccc(O)c3ncccc23)c1C | -5.6 | -19.9 | -26.6 | -1.4 | -0.4
c1coc(CNc2nc(N3CCCCC3)nc3ccccc23)c1 | -19.6 | -19.6 | ? | -31.7* | 19.1
CC(=O)N1CCCc2cc(S(=O)(=O)N3CCCC(C(=O)Nc4cccc(Cl)c4C)C3)ccc21 (centres undefined) | -5.2 | -5.7 | . | -44.1* | 1.6
COc1cc2cc(CNc3ccccc3)c(=O)n(CC(=O)Nc3ccc(C)c(Cl)c3)c2cc1OC | -1.0 | -6.8 | . | 6.5 | 30.4*
CCOc1ccccc1NC(=O)c1cc(S(=O)(=O)N2CCN(CC)CC2)ccc1Cl | -4.5 | -5.1 | -12.9 | 0.9 | 5.5
CCN(CC)c1ccc(NC(=O)c2cnc3c(-c4ccccc4)c(C)nn3c2C)c(C)c1 | -6.9 | -4.4 | . | 5.7 | 2.3
SMILES | D1 PAM | D3 ag | D3 antag | D1 antagonist | D1 ag
CC1COc2c(N3CCN(C)CC3)c(F)cc3c(=O)c(C(=O)O)cn1c23 (centres undefined) | 2.0 | -93.4 | -100.3* | -9.0 | -0.2
CC(C)(C)C(=O)NNC(=O)C1CC1(c1ccccc1)c1ccccc1 (centres undefined) | -2.2 | 44.6* | 19.2 | -1.8 | 0.8
CC1(C(=O)NC2CCN(Cc3ccccc3)CC2)CCN1CCc1ccccc1 (centres undefined) | . | -21.4 | -85.2* | . | .
O=c1[nH][nH]cc1C=Nc1ccc(Cl)cc1 | -3.6 | 5.5 | 18.1 | -0.2 | 0.4
CC[C@H](C)[C@H]1CNC(=O)C(=O)N1CC1CCN(CCCc2ccc(OC)c(OC)c2)CC1 | . | -18.5 | 12.5 | . | .
Oc1c(C(c2ccccn2)N2CCC(Cc3ccccc3)CC2)cc(Cl)c2cccnc12 (centres undefined) | -4.5 | -17.1 | -111.9* | 0.4 | 8.4
OC(COC1CCCCC1)CN1CCCCC1 (centres undefined) | 8.3 | -18.1 | -71.7* | -5.4 | 4.1
O=C(Cn1c(=O)nc(-c2ccccc2)c2cc(Cl)ccc21)NCc1ccccc1 | 0.1 | 32.4* | . | 6.9 | -1.2
Cc1nn(S(=O)(=O)c2ccccc2)c(C)c1Sc1ccc([N+](=O)[O-])cc1 | -9.3 | -0.7 | -80.1* | -33.0* | 2.3
COc1ccc(C(=O)NCc2cc(C)nc3ccccc23)cc1 | 3.0 | 0.2 | 13.1 | -3.9 | 20.0
COc1ccc(C)cc1NC(=O)c1ccc(CN2CCc3ccccc3C2)cc1 | -5.0 | -19.1 | -68.8* | -21.4 | 4.8
CCOC(=O)CCCCC(=O)c1[nH]c(=O)[nH]c1CSc1nc(C)cc(C)n1 | -7.3 | -4.5 | 1.3 | 15.0 | 1.6
Cc1ccc(S(=O)(=O)NCc2cccnc2)cc1C(=O)N1CCCC1 | 1.1 | 18.7 | 0.0 | 0.2 | 1.0
CCOC(=O)N1CCN(CC(O)COc2ccc(-c3ccccc3)cc2)CC1 (centres undefined) | -3.7 | 12.6 | 9.1 | -31.4* | 7.9
COCCCNC(=S)N1CCN(c2ccc([N+](=O)[O-])cc2)CC1 | -4.4 | -7.5 | -22.2 | -32.7* | 8.3
CCN(CC)C(=S)Nc1ccc(C(=O)OC)cc1 | -4.1 | -0.9 | 6.3 | 8.7 | 0.3
CC(Nc1nc(N2CCNCC2)nc2ccccc12)c1ccccc1 (centres undefined) | -10.9 | -3.7 | -5.2 | -54.1* | 2.5
Cc1ccc(S(=O)(=O)NC2CCCCC2)c(C)c1NS(C)(=O)=O | -1.6 | 2.3 | -11.2 | -5.9 | 0.0
CC(c1ccccc1)N1C(=O)c2ccc(C(=O)Nc3ccc(Br)cc3C(=O)O)cc2C1=O (centres undefined) | -4.2 | 15.4 | 43.3 | -11.6 | 2.1
O=S(=O)(c1ccc(F)c(F)c1)N1CCN(Cc2ccc3c(c2)OCO3)CC1 | 5.0 | -10.7 | -2.5 | -7.9 | 1.7
COC(=O)/C=C1\OC(C2CC2)c2ccccc21 (centres undefined) | . | -1.0 | 1.0 | . | .
Cc1ccc(NC(=O)Cc2ccc([N+](=O)[O-])cc2)c(Br)c1 | -2.9 | -0.6 | 0.0 | -44.8* | 15.6
O=C(NCc1ccco1)c1c(F)c(F)c(F)c(C(=O)NCc2ccco2)c1F | -2.3 | 5.1 | 15.3 | -33.2* | 0.7
CC(C)(C)c1nc2c(Br)cc(Br)cc2c(=O)o1 | 4.8 | -13.1 | -3.8 | -4.6 | 0.1

Screening results (PubChem BioAssay)
